# Assay results as given in paper PMC7862700, “An all-to-all approach to the identification of sequence-specific readers for epigenetic DNA modifications on cytosine”.
# Assays:
# Experiment in all cases: DAPPL (digital affinity profiling via proximity ligation, sequencing); 10 mM Tris-HCl pH 7.5, 50 mM NaCl, 1 mM DTT, 4% glycerol, room temperature, 30 min; GST-TFs on glutathione beads, 16-mer random dsDNA library, 0.1% formaldehyde crosslink after washing; high values mean tight binding
# FLI1 = molecular target: T1, FLI1 (Homo sapiens, UniProt Q01543 1-452); conditions: protein: recombinant; tags: N-terminal GST; dsDNA, one strand shown
# T1 sequence: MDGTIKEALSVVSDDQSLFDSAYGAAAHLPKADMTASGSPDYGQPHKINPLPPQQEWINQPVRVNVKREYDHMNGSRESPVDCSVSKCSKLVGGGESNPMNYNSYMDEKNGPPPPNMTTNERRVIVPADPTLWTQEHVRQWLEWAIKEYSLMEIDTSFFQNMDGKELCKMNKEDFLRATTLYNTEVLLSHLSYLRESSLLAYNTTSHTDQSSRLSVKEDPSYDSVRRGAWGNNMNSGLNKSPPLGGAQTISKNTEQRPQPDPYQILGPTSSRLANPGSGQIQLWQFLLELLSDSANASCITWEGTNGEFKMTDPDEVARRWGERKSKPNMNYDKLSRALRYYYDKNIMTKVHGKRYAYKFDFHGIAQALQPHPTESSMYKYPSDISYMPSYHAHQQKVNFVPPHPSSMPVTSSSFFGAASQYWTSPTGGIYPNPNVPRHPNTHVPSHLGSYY
# Summary of the method: (§1)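 GST fusions of human transcription factors were expressed in yeast and captured with glutathione beads. Once given DNA barcodes and pooled alongside a tag-only sample, they were incubated for 30 min at room temperature with 200 nmole of a random double-stranded 16-mer DNA library in Tris/NaCl/DTT/glycerol buffer, then washed, crosslinked (0.1% formaldehyde), proximity-ligated, PCR-amplified and sequenced on an Illumina NextSeq500. The binding signal of each hexamer is its read frequency for a factor divided by its frequency for the tag-only sample.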
# ELK1 = molecular target: T2, ELK1 (Homo sapiens, UniProt P19419 1-428); conditions: protein: recombinant; tags: N-terminal GST; dsDNA, one strand shown
# T2 sequence: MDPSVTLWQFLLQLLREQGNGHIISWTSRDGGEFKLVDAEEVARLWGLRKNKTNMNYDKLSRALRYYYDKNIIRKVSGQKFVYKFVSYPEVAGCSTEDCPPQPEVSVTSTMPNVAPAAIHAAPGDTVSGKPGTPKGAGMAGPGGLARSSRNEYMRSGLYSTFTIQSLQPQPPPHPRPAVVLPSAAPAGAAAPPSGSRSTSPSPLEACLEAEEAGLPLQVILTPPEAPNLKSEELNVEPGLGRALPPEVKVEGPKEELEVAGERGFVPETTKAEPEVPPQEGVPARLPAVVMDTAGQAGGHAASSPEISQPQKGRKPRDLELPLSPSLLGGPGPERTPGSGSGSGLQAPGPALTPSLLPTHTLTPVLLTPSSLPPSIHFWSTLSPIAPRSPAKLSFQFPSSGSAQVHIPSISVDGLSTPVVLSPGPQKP
# Summary of the method: as §1
# GABPA = molecular target: T3, GABPA (Homo sapiens, UniProt Q06546 1-454); conditions: protein: recombinant; tags: N-terminal GST; dsDNA, one strand shown
# T3 sequence: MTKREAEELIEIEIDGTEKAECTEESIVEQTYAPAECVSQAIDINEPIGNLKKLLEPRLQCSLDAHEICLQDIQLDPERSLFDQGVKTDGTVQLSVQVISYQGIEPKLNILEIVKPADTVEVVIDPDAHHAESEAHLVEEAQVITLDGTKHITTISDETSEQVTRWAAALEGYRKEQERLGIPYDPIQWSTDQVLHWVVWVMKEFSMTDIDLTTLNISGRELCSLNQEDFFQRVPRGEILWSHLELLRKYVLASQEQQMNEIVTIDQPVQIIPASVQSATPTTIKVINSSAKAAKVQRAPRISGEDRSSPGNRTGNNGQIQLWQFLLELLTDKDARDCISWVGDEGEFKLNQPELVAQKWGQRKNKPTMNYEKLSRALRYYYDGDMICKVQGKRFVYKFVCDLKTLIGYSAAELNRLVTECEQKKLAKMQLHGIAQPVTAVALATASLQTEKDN
# Summary of the method: as §1
# ERG = molecular target: T4, ERG (Homo sapiens, UniProt P11308 1-479); conditions: protein: recombinant; tags: N-terminal GST; dsDNA, one strand shown
# T4 sequence: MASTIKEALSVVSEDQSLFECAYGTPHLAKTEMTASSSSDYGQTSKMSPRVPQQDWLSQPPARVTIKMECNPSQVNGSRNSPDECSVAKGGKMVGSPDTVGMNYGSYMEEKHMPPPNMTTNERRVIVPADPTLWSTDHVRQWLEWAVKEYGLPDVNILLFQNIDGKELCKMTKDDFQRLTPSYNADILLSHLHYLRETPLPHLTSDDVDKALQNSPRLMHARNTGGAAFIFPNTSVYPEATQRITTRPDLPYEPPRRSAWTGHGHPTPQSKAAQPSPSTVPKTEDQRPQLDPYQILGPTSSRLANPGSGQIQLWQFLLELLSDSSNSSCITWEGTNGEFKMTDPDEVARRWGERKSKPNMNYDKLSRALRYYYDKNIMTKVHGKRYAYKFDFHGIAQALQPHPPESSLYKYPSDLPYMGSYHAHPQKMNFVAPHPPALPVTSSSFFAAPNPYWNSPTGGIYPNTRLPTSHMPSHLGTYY
# Summary of the method: as §1
# ELF1 = ELF1 (Homo sapiens, UniProt P32519 1-619); conditions: protein: recombinant; tags: N-terminal GST; dsDNA, one strand shown
# ELF1, sequence (P32519 whole entry): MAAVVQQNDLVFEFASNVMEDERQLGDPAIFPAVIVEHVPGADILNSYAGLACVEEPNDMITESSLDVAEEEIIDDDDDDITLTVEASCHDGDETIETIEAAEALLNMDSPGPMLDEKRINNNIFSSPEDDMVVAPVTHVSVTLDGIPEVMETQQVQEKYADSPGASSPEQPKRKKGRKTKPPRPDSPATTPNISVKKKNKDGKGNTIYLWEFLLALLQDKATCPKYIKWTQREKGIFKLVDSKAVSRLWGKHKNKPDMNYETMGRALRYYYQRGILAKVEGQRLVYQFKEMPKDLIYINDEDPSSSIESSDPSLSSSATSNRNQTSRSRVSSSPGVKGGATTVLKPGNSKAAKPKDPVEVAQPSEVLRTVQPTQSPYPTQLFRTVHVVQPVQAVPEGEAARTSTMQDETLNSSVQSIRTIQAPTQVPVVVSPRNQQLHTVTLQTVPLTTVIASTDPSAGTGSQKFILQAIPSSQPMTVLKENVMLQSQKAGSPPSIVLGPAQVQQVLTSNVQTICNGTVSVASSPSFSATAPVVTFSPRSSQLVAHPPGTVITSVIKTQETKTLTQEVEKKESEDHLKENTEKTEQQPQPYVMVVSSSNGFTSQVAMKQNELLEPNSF
# Summary of the method: as §1
# EHF = molecular target: T5, EHF (Homo sapiens, UniProt Q9NZC4 1-300); conditions: protein: recombinant; tags: N-terminal GST; dsDNA, one strand shown
# T5 sequence: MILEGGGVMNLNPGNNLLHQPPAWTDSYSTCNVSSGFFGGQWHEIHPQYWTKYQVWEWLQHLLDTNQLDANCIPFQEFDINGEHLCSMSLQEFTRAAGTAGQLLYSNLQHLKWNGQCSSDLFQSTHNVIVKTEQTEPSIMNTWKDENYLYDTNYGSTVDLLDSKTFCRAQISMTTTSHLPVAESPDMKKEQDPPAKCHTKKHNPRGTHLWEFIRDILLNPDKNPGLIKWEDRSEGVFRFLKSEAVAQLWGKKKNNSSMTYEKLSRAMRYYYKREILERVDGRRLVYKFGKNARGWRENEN
# Summary of the method: as §1
# SPI1 = SPI1 (Homo sapiens, UniProt P17947 1-270); conditions: protein: recombinant; tags: N-terminal GST; dsDNA, one strand shown
# Summary of the method: as §1
# SPIB = SPIB (Homo sapiens, UniProt Q01892 1-262); conditions: protein: recombinant; tags: N-terminal GST; dsDNA, one strand shown
# SPIB, sequence (Q01892 whole entry): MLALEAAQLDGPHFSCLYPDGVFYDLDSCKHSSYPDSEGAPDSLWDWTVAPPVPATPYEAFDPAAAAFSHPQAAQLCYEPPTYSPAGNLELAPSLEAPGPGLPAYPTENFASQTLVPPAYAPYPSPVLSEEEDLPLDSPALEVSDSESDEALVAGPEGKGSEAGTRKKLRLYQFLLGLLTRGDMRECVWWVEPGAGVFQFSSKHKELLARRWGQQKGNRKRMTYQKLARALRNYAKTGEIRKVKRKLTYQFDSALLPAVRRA
# Summary of the method: as §1
# ELK3 = molecular target: T6, ELK3 (Homo sapiens, UniProt P41970 1-407); conditions: protein: recombinant; tags: N-terminal GST; dsDNA, one strand shown
# T6 sequence: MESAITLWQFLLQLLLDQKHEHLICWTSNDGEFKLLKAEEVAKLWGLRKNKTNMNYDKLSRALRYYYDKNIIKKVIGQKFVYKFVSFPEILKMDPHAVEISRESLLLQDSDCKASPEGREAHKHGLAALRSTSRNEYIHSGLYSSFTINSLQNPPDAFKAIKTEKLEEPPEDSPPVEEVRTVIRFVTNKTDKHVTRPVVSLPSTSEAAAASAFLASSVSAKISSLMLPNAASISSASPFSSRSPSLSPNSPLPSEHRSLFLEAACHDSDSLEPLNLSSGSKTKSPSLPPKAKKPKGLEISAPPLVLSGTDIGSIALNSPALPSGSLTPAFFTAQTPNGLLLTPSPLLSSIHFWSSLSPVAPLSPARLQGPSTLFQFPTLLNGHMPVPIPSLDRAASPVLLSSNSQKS
# Summary of the method: as §1
# FEV = molecular target: T7, FEV (Homo sapiens, UniProt Q99581 1-238); conditions: protein: recombinant; tags: N-terminal GST; dsDNA, one strand shown
# T7 sequence: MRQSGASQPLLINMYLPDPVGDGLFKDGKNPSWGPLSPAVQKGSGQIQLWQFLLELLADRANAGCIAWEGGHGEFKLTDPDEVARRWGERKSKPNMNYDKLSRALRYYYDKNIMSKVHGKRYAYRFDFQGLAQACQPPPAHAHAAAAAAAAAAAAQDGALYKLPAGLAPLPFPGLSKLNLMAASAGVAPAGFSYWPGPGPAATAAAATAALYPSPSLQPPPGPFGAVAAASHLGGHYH
# Summary of the method: as §1
# ETV5 = ETV5 (Homo sapiens, UniProt P41161 1-510); conditions: protein: recombinant; tags: N-terminal GST; dsDNA, one strand shown
# ETV5, sequence (P41161 whole entry): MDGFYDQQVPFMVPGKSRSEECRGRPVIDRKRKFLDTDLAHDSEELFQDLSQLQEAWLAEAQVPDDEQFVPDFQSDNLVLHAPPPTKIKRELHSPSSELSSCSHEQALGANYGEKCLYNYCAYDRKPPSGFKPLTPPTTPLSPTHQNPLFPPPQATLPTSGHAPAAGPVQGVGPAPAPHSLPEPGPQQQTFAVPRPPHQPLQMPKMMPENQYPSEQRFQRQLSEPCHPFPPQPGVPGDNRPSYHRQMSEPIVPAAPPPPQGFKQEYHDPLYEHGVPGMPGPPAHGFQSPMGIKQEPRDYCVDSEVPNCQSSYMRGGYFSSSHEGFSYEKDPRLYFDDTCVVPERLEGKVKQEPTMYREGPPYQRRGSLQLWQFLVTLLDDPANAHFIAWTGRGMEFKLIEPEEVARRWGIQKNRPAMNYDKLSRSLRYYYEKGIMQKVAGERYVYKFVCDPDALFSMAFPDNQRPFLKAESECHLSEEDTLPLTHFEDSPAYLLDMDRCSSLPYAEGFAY
# Summary of the method: as §1
# HSF1 = HSF1 (Homo sapiens, UniProt Q00613 1-529); conditions: protein: recombinant; tags: N-terminal GST; chain copies: 3; dsDNA, one strand shown
# HSF1, sequence (Q00613 whole entry): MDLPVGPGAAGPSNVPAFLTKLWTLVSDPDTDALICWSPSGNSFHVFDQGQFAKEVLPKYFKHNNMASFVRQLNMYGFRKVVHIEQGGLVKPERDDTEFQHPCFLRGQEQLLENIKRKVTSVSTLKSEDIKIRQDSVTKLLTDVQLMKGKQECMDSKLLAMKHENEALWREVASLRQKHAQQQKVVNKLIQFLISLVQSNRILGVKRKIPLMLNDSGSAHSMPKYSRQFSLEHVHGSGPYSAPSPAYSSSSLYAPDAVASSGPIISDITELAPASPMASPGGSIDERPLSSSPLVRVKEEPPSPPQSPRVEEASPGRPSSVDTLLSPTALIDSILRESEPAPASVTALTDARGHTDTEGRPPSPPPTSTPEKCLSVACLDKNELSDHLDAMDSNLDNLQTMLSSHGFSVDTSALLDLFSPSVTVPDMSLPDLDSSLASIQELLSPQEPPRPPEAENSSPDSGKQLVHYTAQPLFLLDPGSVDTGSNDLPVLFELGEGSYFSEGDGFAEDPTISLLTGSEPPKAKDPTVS
# Summary of the method: as §1
# SPIC = molecular target: T8, SPIC (Homo sapiens, UniProt Q8N5J4 1-248); conditions: protein: recombinant; tags: N-terminal GST; dsDNA, one strand shown
# T8 sequence: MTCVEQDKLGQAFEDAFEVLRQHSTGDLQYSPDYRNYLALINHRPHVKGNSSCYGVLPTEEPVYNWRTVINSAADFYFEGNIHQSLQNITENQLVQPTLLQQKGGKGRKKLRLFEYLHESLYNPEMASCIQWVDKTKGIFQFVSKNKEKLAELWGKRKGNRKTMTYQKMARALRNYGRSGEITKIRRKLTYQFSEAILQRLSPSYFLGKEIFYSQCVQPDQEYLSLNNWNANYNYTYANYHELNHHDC
# Summary of the method: as §1
# ELF4 = ELF4 (Homo sapiens, UniProt Q99607 1-663); conditions: protein: recombinant; tags: N-terminal GST; dsDNA, one strand shown
# ELF4, sequence (Q99607 whole entry): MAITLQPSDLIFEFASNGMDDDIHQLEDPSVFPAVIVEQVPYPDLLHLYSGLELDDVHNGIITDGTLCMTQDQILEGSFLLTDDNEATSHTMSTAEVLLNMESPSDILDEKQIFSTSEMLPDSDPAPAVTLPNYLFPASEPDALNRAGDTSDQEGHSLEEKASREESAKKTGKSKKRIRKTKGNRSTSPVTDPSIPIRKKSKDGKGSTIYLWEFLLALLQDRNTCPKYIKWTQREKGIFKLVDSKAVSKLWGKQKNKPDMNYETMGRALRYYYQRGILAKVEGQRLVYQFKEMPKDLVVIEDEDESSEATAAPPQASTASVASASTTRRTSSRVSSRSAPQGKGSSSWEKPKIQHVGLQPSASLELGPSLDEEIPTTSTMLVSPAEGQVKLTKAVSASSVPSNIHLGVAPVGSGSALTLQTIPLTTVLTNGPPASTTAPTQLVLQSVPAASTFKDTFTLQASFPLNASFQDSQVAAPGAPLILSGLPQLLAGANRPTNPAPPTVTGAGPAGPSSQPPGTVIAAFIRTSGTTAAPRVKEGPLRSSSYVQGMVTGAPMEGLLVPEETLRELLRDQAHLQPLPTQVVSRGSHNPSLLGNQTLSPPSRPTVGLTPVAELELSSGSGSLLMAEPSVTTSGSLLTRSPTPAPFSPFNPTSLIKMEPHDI
# Summary of the method: as §1
# ELK4 = molecular target: T9, ELK4 (Homo sapiens, UniProt P28324-2 1-405); conditions: protein: recombinant; tags: N-terminal GST; dsDNA, one strand shown
# T9 sequence: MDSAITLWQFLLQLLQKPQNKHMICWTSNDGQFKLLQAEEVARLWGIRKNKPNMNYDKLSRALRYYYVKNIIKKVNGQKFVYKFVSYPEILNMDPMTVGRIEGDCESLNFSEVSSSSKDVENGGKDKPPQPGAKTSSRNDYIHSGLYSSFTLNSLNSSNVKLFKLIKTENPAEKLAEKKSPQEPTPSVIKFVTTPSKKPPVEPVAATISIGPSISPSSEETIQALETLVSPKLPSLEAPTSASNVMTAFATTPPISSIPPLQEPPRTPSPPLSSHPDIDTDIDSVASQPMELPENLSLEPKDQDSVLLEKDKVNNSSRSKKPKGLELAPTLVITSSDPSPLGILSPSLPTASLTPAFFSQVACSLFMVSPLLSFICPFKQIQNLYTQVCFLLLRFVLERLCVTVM
# Summary of the method: as §1
# ETV2 = molecular target: T10, ETV2 (Homo sapiens, UniProt O00321 1-342); conditions: protein: recombinant; tags: N-terminal GST; dsDNA, one strand shown
# T10 sequence: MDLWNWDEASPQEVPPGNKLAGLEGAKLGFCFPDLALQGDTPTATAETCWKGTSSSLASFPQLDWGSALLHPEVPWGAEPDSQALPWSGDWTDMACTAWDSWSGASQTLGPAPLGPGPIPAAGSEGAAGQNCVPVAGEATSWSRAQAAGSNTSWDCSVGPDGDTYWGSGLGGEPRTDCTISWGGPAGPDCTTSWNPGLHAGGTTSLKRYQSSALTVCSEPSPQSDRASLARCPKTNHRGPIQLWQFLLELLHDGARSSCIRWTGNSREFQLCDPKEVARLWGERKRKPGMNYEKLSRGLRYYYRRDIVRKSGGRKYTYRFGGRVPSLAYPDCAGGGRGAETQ
# Summary of the method: as §1
# ELF3 = molecular target: T11, ELF3 (Homo sapiens, UniProt P78545 1-371); conditions: protein: recombinant; tags: N-terminal GST; dsDNA, one strand shown
# T11 sequence: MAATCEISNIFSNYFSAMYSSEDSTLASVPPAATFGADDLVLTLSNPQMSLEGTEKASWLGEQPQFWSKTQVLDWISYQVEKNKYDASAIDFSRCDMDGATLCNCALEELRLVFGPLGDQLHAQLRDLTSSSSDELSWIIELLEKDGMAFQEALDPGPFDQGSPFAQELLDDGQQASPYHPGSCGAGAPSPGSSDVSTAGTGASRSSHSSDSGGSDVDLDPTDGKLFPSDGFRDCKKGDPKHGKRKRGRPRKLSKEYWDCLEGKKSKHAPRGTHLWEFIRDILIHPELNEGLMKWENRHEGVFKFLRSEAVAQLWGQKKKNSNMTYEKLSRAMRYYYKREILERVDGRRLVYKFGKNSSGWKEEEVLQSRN
# Summary of the method: as §1
# CRX = CRX (Homo sapiens, UniProt O43186 1-299); conditions: protein: recombinant; tags: N-terminal GST; dsDNA, one strand shown
# CRX, sequence (O43186 whole entry): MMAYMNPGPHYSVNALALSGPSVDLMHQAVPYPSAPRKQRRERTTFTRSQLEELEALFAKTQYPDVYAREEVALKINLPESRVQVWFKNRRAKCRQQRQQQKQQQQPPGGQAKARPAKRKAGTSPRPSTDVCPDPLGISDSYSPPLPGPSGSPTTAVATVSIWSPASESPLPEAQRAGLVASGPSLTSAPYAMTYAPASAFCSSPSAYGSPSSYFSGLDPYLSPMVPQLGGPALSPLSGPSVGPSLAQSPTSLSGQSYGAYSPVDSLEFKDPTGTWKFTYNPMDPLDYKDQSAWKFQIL
# Summary of the method: as §1
# ETV1 = ETV1 (Homo sapiens, UniProt P50549 1-477); conditions: protein: recombinant; tags: N-terminal GST; dsDNA, one strand shown
# ETV1, sequence (P50549 whole entry): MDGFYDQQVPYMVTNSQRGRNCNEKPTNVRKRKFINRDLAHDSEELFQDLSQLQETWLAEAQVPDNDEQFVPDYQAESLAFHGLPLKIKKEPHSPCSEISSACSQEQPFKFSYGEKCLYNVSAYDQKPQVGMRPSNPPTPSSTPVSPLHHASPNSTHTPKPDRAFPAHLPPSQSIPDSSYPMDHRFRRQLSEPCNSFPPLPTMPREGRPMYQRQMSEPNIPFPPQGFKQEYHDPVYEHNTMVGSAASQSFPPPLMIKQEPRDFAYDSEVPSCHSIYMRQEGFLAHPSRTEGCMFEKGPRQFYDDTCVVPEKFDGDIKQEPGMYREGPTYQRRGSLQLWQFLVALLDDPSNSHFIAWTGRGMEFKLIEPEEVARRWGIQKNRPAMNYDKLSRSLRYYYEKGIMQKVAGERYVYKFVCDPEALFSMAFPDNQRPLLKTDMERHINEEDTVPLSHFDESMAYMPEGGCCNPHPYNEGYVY
# Summary of the method: as §1
sequence,measurement,setting,value
CTTTGA,binding signal,FLI1,"1.29 fold enrichment (6-mer frequency, TF over GST control)"
same,binding signal,ELK1,"1.22 fold enrichment (6-mer frequency, TF over GST control)"
same,binding signal,GABPA,"1.26 fold enrichment (6-mer frequency, TF over GST control)"
same,binding signal,ERG,"1.26 fold enrichment (6-mer frequency, TF over GST control)"
same,binding signal,ELF1,"1.26 fold enrichment (6-mer frequency, TF over GST control)"
same,binding signal,EHF,"1.16 fold enrichment (6-mer frequency, TF over GST control)"
same,binding signal,SPI1,"1.21 fold enrichment (6-mer frequency, TF over GST control)"
same,binding signal,SPIB,"1.24 fold enrichment (6-mer frequency, TF over GST control)"
same,binding signal,ELK3,"1.15 fold enrichment (6-mer frequency, TF over GST control)"
same,binding signal,FEV,"1.14 fold enrichment (6-mer frequency, TF over GST control)"
same,binding signal,ETV5,"1.18 fold enrichment (6-mer frequency, TF over GST control)"
same,binding signal,HSF1,"1.21 fold enrichment (6-mer frequency, TF over GST control)"
same,binding signal,SPIC,"1.4 fold enrichment (6-mer frequency, TF over GST control)"
same,binding signal,ELF4,"1.24 fold enrichment (6-mer frequency, TF over GST control)"
same,binding signal,ELK4,"1.41 fold enrichment (6-mer frequency, TF over GST control)"
same,binding signal,ETV2,"1.27 fold enrichment (6-mer frequency, TF over GST control)"
same,binding signal,ELF3,"1.16 fold enrichment (6-mer frequency, TF over GST control)"
same,binding signal,CRX,"1.23 fold enrichment (6-mer frequency, TF over GST control)"
same,binding signal,ETV1,"1.21 fold enrichment (6-mer frequency, TF over GST control)"
